Among the test systems are STK36; STK39; SYK; SgK110; TAOK1; TAOK2; TAOK3; TBK1; TEC; TESK1; TGFBR1; TGFBR2; TIE1; TLK1; TLK2; TNIK; TNK1; TNK2.
Holding throughout (conditions): concentration: 1 μM, replicates: in singlicate; n = 1
The next test concerns T1, TAK1.
T1 construct: gene MAP3K7

The test system of the next test is T2, TIE2.
T2 construct: gene TEK

The structures appear in SMILES notation.
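Further: KINOMEscan kinase panel screen.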

As to `COc1cc(Nc2ccnc3cc(-c4ccncc4)ccc23)cc(OC)c1OC.Cl` [GW494610], the “%Inh” value with STK36 is on record as 9%; in the test on STK39 it was 11%; with SYK, 0%; in the test on SgK110, 0%; in the test with TAK1, 0%; in the test with TAOK1, 0%. In addition, the “%Inh” value in the test on TAOK2 is on record as 0%; in the test with TAOK3, 0%; with TBK1 it was 0%; in the test on TEC it was 5%; with TESK1, 73%; with TGFBR1, 63%. For the same molecule, the “%Inh” value with TGFBR2 turned out to be 59%; with TIE1, 19%; with TIE2, 15%; in the test on TLK1 it was 0%; in the test with TLK2, 0%; in the test on TNIK, 89%. For the same molecule, the “%Inh” value with TNK1 was 40%; with TNK2 it was 28%.
Regarding `O=C(O)C(F)(F)F.O=c1[nH]ccc2nc(N[C@@H]3CCNC3)nc(Nc3cc(Cl)cc(Cl)c3)c12` [GSK2188764], the “%Inh” value with STK36 is 17%; in the test on STK39, 75%; in the test with SYK it was 84%; in the test on SgK110 it was 3%; in the test with TAK1, 99.1%; with TAOK1, 34%. Moreover, the “%Inh” value is given as 3% in the test on TAOK2; 18% with TAOK3; 54% in the test with TBK1; 0% with TEC; 8% in the test on TESK1; 25% in the test on TGFBR1. Also, the “%Inh” value in the test with TGFBR2 is on record as 0%; with TIE1 it was 0%; in the test on TIE2 it was 0%; in the test on TLK1 it was 62%; with TLK2, 73%; in the test with TNIK it was 96.5%. Besides, the “%Inh” value with TNK1 was 41%; in the test with TNK2 it was 4%.
For the molecule `Nc1ncc(-c2ccc3nccc(-c4ccncc4)c3c2)cc1S(=O)(=O)N1CCCCC1` [GSK1693850], the “%Inh” value with STK36 is on record as 0%; with STK39, 0%; with SYK it was 29%; in the test with SgK110, 0%; in the test with TAK1, 14%; in the test with TAOK1, 3%. Further, the “%Inh” value stood at 0% in the test with TAOK2; 5% in the test with TAOK3; 6% in the test with TBK1; 0% with TEC; 20% in the test with TESK1; 0% in the test with TGFBR1. Besides, the “%Inh” value is reported as 0% in the test with TGFBR2; 4% in the test on TIE1; 0% in the test on TIE2; 37% in the test on TLK1; 0% in the test with TLK2; 10% in the test on TNIK. In addition, the “%Inh” value is given as 0% in the test on TNK1 and 9% with TNK2.
With `Cc1ccc(O)cc1Nc1ccnc2ccc(C(C)(C)C)cc12` [GW856805], the “%Inh” value in the test with STK36 turned out to be 0%; in the test with STK39, 43%; with SYK, 24%; in the test with SgK110, 0%; in the test with TAK1, 57%; in the test on TAOK1, 35%. The “%Inh” value is 13% in the test on TAOK2; 28% in the test on TAOK3; 27% with TBK1; 31% in the test with TEC; 0% with TESK1; 8% in the test with TGFBR1. The “%Inh” value with TGFBR2 is reported as 93.2%; in the test on TIE1 it was 38%; in the test on TIE2, 39%; with TLK1 it was 0%; in the test with TLK2 it was 31%; in the test on TNIK, 0%. The “%Inh” value with TNK1 was found to be 69%; in the test on TNK2 it was 13%.
Regarding `Cl.Cl.NCC(NC(=O)c1cc(-c2cccnc2)c(-c2ccnc3[nH]ccc23)s1)c1ccccc1` (stereo not shown) [GSK1323434], the “%Inh” value in the test with STK36 amounted to 0%; with STK39, 64%; in the test with SYK, 18%; in the test with SgK110, 0%; in the test with TAK1 it was 45%; in the test on TAOK1, 29%. The “%Inh” value came to 0% in the test on TAOK2; 0% in the test with TAOK3; 2% in the test on TBK1; 27% in the test on TEC; 19% in the test with TESK1; 22% in the test with TGFBR1. Moreover, the “%Inh” value is 27% in the test with TGFBR2; 19% with TIE1; 0% in the test on TIE2; 14% in the test on TLK1; 0% in the test with TLK2; 77% in the test with TNIK. Moreover, the “%Inh” value in the test with TNK1 is listed as 0%; in the test with TNK2, 16%.
Turning to `COC(=O)Nc1nc2ccc(Oc3ccc(NC(=O)Nc4cc(C(F)(F)F)ccc4F)cc3)cc2[nH]1.Cl` [GW654607], the “%Inh” value in the test on STK36 is 0%; in the test on STK39, 13%; with SYK, 29%; in the test with SgK110, 55%; in the test with TAK1 it was 94.7%; with TAOK1, 0%. The “%Inh” value is reported as 0% in the test with TAOK2; 6% with TAOK3; 0% in the test on TBK1; 0% with TEC; 0% in the test on TESK1; 0% in the test on TGFBR1. Moreover, the “%Inh” value with TGFBR2 is given as 7%; with TIE1 it was 97.7%; in the test with TIE2, 99.7%; in the test with TLK1, 7%; in the test on TLK2, 4%; in the test on TNIK, 5%. The “%Inh” value in the test with TNK1 is on record as 48%; with TNK2, 12%.
As for `Cl.N#CCc1ccc(Nc2nccc(Nc3ccc(Oc4ccccc4)cc3)n2)cc1` [GW639905], the “%Inh” value in the test with STK36 was 0%; with STK39, 10%; with SYK, 5%; in the test with SgK110, 6%; in the test on TAK1, 0%; in the test on TAOK1 it was 0%. Moreover, the “%Inh” value with TAOK2 came out at 7%; in the test with TAOK3 it was 0%; with TBK1, 6%; in the test with TEC, 75%; with TESK1, 56%; in the test with TGFBR1, 0%. Also, the “%Inh” value is listed as 8% in the test on TGFBR2; 2% in the test on TIE1; 9% with TIE2; 0% in the test on TLK1; 0% in the test on TLK2; 0% in the test on TNIK. Besides, the entries for the “%Inh” value in the test on TNK1 and in the test with TNK2 were 59% and 26%, respectively.
Take `Cc1ccc(C)c(NC(=O)Nc2ccc(C)c(-c3ccc(C(=O)Nc4ccncc4)cc3)c2)c1` [GSK1398473]: the “%Inh” value with STK36 was 2%; with STK39, 5%; in the test on SYK it was 17%; in the test with SgK110, 20%; with TAK1, 0%; with TAOK1 it was 0%. For the same molecule, the “%Inh” value was 0% in the test on TAOK2; 0% with TAOK3; 2% with TBK1; 5% with TEC; 20% in the test with TESK1; 11% in the test on TGFBR1. Moreover, the “%Inh” value in the test on TGFBR2, in the test with TIE1, in the test with TIE2, in the test on TLK1, in the test on TLK2 and in the test with TNIK was 0% throughout. In addition, the “%Inh” value in the test on TNK1 amounted to 7%; in the test on TNK2, 36%.

(Values after article PMC5540273 (PLoS ONE, 2017).)
